# Data reported in PubChem BioAssay (NCATS).
# Records with an inconclusive call do not appear. The source made the active and inactive calls. The call rests on the fitted dose curve; in most records, active means well fitted inhibition curve with a large enough effect; inconclusive means small, poorly fitted or top-dose-only effect; inactive means no such curve, though single readings can be large or run the other way.
# What was measured:
# [1] = test system: Zika virus NS2B-NS3 protease (unlinked complex); test: Primary screen GU Rhodamine qHTS for Zika virus inhibitors: Unlinked NS2B-NS3 protease assay (AID 1347159); further: nearly all actives have a fitted effect of over 60% in size
# Procedure, shortened: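 Unlinked NS2B/NS3, 25 nM; Rhod110 peptide, 1.5 microM; compounds, up to 114 microM. Reaction run 15 min at RT in 10 mM Tris-HCl pH 8.0, 0.01% Tween 20; kinetic fluorescence change fitted with a 4-parameter Hill model.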
# [2] = test system: Zika virus NS2B-NS3 protease (linked construct); test: Primary screen NINDS Rhodamine qHTS for Zika virus inhibitors (AID 1347160); further: nearly all actives have a fitted effect of over 55% in size
# Procedure, shortened: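 Single-chain NS2B-NS3 protease, 25 nM, pH 8.0; compounds preincubated 15 min. Activity: Rhodamine110 release from 1.5 microM substrate over 15 min, room temperature, data fitted to 4-parameter Hill.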
compound,measurement,setting,value
CC[C@]12CCCN3CCc4c(n(c5ccccc45)C(=O)C1)[C@@H]32,outcome,[1],inactive
same,outcome,[2],inactive
